The structures appear in SMILES notation. Records with an inconclusive call do not appear. The source made the active and inactive calls.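 Rule for the calls, unless noted: active = inhibition above the screen-wide mean plus 3 SD, about 51%; inactive = the rest.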

Assay [1] is described as follows: yeast TOR pathway RPL19A-GFP modulators, primary screen, cell-based, S. cerevisiae, multiplex flow cytometry (AID 1862; in the data active = percent of DMSO control GFP below about 86%;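 note: lower values mimic rapamycin by blocking the RPL19A rise seen in DMSO cells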). The settings on record: S. cerevisiae RPL19A-GFP strain, flow cytometry fluorescence, 3 h; at 10 µM; stronger effect = lower value.
Assay [2] is described as follows: modulators of MEP2-GFP levels in yeast, primary screen, S. cerevisiae, multiplex flow cytometry (AID 1867;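 active = GFP response, as percent of the DMSO control, above the screen-wide mean plus 3 SD, about 139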;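 note: median GFP channel fluorescence of barcode-gated MEP2-GFP cells measured by flow cytometry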). The settings on record: S. cerevisiae MEP2-GFP strain, 3 h, at 10 µM, stronger effect = higher value, 100% means same as DMSO wells. For orientation: In flow cytometry, cells or beads pass a laser one at a time.
Assay [3] in a line: modulators of CIT2-GFP expression in yeast, primary screen, S. cerevisiae, GFP fusion, multiplex flow cytometry (AID 1870;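 active = percent response above a set limit, the screen-wide mean plus 3 SD, cut at about 130% in these data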;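 note: barcoded CIT2-GFP strain pooled with four other GFP strains with rapamycin as positive control; median GFP fluorescence per well over plate mean of DMSO wells so 100% = DMSO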). As to conditions: 3 h, at 10 µM, stronger effect = higher value.
Assay [4] is described as follows: modulators of LAP4-GFP expression in yeast, primary screen, S. cerevisiae, multiplex flow cytometry (AID 1873;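 active = GFP signal, as percent of the solvent control, above the screen mean plus 3 SD, about 149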). As to conditions: 3 h, at 10 µM, stronger effect = higher value.
Assay [5] is described as follows: modulators of AGP1-GFP expression in yeast TOR pathway, primary screen, cell-based, multiplex flow cytometry, S. cerevisiae (AID 1887;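 active = GFP signal above the screen-wide mean plus 3 SD, that is over about 124.5% of the solvent control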;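 note: AGP1-GFP fusion strain of S. cerevisiae within a five-strain barcoded multiplex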). As to conditions: 3 h, at 10 µM, stronger effect = higher value.
Assay [6] is described as follows: inhibitors of CD8+ T cell-vesicle binding, pilot screen, LFA-1/ICAM-1 modulator project, MLPCN validation set, flow cytometry (AID 2523;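 active = response below a set limit, under 55% cells CD8-positive and vesicle-bound, and CD8 cells' 90th-percentile brightness under 279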;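 for vesicle binding response: mean PE anti-B7-1 fluorescence of CD8+ cells relative to row control; 100% = QL9-loaded vesicles with DMSO vehicle in the same plate row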). As to conditions: 2C mouse CD8+ T cells, at 7 µM, stronger effect = lower value; double positive events: measured here: CD8+/vesicle+ event percentage.
Assay [7] deals with Integrin beta-1 (Homo sapiens) + Integrin alpha-4 (Homo sapiens) (UniProt P13612+P05556). Briefly: inhibition of HUTS-21 binding to VLA-4, pilot screen, VLA-4 allosteric modulator project, U937 cells, HUTS-21 mAb, flow cytometry, validation set (AID 2674;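 active = inhibition above 50%, about 3 SD of the validation set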;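 note: antibody binding induced by the VLA-4 ligand LDV present at three times its Kd; 0% = LDV ligand with antibody and no compound and 100% = antibody without LDV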). As to conditions: HUTS-21 LIBS mAb binding, at 6.7 µM, stronger effect = higher value, binding induced by LDV ligand.
Sequence of Integrin beta-1 (Homo sapiens) + Integrin alpha-4 (Homo sapiens) (P05556 whole entry, looked up): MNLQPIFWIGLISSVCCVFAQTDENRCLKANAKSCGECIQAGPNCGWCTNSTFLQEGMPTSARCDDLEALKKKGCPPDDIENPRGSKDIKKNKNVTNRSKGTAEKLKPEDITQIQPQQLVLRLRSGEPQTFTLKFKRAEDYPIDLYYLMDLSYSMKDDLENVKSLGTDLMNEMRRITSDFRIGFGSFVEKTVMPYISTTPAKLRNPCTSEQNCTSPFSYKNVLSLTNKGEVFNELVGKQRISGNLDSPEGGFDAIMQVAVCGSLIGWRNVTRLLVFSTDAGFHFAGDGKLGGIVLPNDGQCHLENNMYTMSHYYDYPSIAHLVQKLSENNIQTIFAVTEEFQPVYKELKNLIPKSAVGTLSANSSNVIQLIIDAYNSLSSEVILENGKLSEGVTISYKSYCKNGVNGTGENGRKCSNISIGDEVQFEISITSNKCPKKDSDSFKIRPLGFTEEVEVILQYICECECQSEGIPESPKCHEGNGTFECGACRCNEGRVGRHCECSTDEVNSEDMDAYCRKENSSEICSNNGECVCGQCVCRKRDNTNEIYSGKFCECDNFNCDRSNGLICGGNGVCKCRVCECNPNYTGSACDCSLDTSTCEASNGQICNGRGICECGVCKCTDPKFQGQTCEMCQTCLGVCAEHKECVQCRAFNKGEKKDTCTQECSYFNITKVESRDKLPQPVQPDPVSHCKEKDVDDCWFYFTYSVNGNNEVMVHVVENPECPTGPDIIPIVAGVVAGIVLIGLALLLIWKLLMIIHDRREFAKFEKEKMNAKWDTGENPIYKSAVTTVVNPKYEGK
Sequence of Integrin beta-1 (Homo sapiens) + Integrin alpha-4 (Homo sapiens) (P13612 whole entry, looked up): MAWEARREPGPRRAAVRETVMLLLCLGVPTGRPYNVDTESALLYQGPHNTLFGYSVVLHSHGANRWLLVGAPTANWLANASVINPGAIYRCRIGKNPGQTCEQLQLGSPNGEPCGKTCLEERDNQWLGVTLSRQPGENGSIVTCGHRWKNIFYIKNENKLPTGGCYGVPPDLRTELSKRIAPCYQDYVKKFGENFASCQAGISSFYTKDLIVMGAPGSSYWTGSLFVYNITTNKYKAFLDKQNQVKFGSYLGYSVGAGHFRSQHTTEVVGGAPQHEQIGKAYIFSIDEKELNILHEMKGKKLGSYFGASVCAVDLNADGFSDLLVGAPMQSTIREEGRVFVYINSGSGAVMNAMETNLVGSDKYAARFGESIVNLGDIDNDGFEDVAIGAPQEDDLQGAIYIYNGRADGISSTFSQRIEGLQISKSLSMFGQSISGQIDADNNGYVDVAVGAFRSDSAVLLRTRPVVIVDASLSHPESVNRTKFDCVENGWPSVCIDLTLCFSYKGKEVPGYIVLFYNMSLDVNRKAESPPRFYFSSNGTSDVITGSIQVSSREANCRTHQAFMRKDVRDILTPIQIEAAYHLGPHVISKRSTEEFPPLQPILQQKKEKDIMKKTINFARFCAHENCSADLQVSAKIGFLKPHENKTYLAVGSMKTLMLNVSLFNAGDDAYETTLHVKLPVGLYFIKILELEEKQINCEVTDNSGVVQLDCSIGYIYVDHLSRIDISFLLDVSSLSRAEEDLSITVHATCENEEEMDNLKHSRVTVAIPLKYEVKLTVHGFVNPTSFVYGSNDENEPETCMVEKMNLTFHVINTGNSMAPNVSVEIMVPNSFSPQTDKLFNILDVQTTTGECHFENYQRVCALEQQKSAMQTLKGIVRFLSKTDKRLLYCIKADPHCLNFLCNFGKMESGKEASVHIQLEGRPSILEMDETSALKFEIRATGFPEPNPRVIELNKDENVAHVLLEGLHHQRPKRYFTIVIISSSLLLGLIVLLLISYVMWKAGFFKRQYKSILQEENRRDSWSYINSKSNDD
Assay [8] in a line: superoxide lowering in aged yeast cells, pilot screen, validation compound set (AID 2706;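 active = superoxide response below 65% of plate, a cut near 3 SD across the whole screen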;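 note: yeast exposed to compound for one week at 30 degrees C before staining; 100% = mean of all compound wells on the same plate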). The settings on record: S. cerevisiae aging, superoxide DHE fluorescence; at 10 µM; stronger effect = lower value.
Assay [9] addresses Beta-adrenergic receptor kinase 1 (Homo sapiens) (UniProt P25098). Briefly: GRK2 binders displacing RNA aptamer, biochemical, validation, human GRK2, bead flow cytometry (AID 488806;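 active = aptamer binding inhibition above 30%, about 3 SD of noise from non-fluorescent compounds; inactive = inhibition at or below 30%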). The settings on record: bead-bound GRK2, FAM-aptamer displacement, at 10 µM, stronger effect = higher value.
The target of assay [10] is Beta-2 adrenergic receptor (Homo sapiens) (UniProt P07550). Briefly: beta2AR agonists driving receptor internalization, pilot screen, cell-based, FAP fluorogen, flow cytometry, validation set (AID 504459;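 active = percent response above 42, roughly 3 SD of non-fluorescent test compounds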;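 note: agonist-driven loss of surface beta2AR via internalization measured by FAP dye flow cytometry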). As to conditions: Am2.2-beta2AR cells, FAP surface receptor flow cytometry; at 10 µM; stronger effect = higher value.
Sequence of Beta-2 adrenergic receptor (Homo sapiens) (P07550 whole entry, looked up): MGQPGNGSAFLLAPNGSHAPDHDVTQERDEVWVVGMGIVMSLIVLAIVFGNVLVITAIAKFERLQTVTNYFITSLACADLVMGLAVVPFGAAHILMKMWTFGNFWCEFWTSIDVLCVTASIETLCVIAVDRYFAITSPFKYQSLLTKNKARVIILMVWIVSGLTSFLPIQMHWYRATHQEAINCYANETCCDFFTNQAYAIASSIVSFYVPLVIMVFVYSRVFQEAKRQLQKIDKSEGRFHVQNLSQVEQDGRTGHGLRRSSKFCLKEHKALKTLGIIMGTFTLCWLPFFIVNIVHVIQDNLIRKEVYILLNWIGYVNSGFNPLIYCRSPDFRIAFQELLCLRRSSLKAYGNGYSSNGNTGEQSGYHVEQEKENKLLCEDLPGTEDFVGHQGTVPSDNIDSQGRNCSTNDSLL
In assay [11] the target is AP-2 complex subunit beta (Homo sapiens) (UniProt P63010). Briefly: inhibitors of arrestin peptide binding to AP2, pilot screen, biochemical, validation set, GST-AP2 beads, flow cytometry (AID 504541;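 active = inhibition above 54%, about 3 SD of non-fluorescent compounds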;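 note: AP2 carries R879A mutation and is captured from E. coli lysate; bead-bound FITC arrestin peptide fluorescence measuring arrestin peptide binding to AP2; 0% = DMSO wells and 100% = excess unlabeled arrestin peptide control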). As to conditions: FITC arrestin peptide, at 10 µM, stronger effect = higher value, AP2 beta2 appendage fragment, R879A mutant.
Sequence of AP-2 complex subunit beta (Homo sapiens) (P63010 whole entry, looked up, the tested form may be a part, one chain of several): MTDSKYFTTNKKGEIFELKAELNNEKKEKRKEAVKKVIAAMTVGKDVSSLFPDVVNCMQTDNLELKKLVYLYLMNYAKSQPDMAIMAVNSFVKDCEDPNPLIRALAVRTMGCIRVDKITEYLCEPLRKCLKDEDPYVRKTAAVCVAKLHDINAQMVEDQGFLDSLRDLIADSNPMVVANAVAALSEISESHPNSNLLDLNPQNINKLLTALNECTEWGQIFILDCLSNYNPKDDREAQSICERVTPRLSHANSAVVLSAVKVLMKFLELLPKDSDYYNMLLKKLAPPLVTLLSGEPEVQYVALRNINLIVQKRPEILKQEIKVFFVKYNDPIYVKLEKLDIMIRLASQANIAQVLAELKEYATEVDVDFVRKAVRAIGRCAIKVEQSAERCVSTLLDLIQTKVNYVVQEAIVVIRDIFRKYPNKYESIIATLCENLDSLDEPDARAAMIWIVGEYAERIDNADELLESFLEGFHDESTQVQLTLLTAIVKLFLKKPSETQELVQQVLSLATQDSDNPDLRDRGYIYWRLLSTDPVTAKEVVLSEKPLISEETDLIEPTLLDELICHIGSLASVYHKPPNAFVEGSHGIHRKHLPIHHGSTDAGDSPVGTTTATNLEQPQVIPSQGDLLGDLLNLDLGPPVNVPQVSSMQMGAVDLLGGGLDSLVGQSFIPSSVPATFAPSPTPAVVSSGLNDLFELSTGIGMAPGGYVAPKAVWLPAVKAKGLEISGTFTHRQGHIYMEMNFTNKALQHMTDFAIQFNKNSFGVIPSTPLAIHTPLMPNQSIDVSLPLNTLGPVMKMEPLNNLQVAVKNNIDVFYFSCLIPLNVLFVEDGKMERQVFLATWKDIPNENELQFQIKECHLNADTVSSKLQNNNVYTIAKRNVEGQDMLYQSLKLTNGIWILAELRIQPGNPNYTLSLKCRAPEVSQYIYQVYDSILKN
A short description of assay [12]: yeast V-ATPase proton transport modulators, S. cerevisiae, pHLuorin, HTS validation (AID 504600; in the data active = response above about 15%;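 note: plate controls were DMSO for no effect and reference compound for full effect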). As to conditions: S. cerevisiae pHLuorin cytosolic pH, at 10 µM, stronger effect = higher value.
Assay [13] deals with anti-desmoglein-3 scFv antibody binding to human DSG3. Briefly: inhibitors of anti-DSG3 scFv binding to DSG3, pilot screen, biochemical, validation compound set, bead-based, flow cytometry (AID 588368;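 active = binding below the plate cutoff, the plate median minus 3 SD, with a reading above zero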;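 note: signal is the median channel fluorescence of bead-bound GFP antibody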). As to conditions: Protein G beads, DSG3-Fc, scFv-GFP binding, at 10 µM, stronger effect = lower value.
Assay [14] can be described thus: inhibitors of fungal efflux pumps CDR1, CDR2, MDR1, pilot screen, validation compound set, multiplex, phenotypic (AID 588506;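 active = efflux inhibition above 0.42, the validation set average plus 4 SD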;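 note: Nile Red retained in cells so higher fluorescence means more efflux inhibition; 0 = negative control wells and 1 = enniatin B 25 µM full block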). As to conditions: S. cerevisiae pump-expressing triplex, Nile Red efflux flow cytometry; at 10 µM; stronger effect = higher value; the pumps come from Candida albicans.
Assay [15] concerns the target ATP-binding cassette sub-family B member 6 (Homo sapiens) (UniProt Q9NP58). Briefly: ABCB6 transporter inhibitors, pilot screen, K562-ABCB6 cells, flow cytometry, validation set (AID 588550).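 Note: 0% = DMSO wells and 100% = benzethonium chloride 70 µM positive control.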 As to conditions: K562-ABCB6 porphyrin accumulation, 1 h, at 10 µM, stronger effect = higher value.
A short description of assay [16]: promoters of myeloid differentiation in arrested cells, primary screen, cell-based, GFP/MAC1 double positive, flow cytometry, validation set (AID 588685;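 active = differentiation response of at least 50%, scaled between solvent and reference control, from cells with both markers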;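 note: compound exposure lasts four days before antibody staining and flow analysis; 0% = DMSO wells and 100% = 5 µM fulvestrant positive control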). As to conditions: ER-HoxA9 marrow cells, stronger effect = higher value, normalized: vehicle 0, fulvestrant 100.

Sequence of Beta-adrenergic receptor kinase 1 (Homo sapiens) (P25098 whole entry, looked up): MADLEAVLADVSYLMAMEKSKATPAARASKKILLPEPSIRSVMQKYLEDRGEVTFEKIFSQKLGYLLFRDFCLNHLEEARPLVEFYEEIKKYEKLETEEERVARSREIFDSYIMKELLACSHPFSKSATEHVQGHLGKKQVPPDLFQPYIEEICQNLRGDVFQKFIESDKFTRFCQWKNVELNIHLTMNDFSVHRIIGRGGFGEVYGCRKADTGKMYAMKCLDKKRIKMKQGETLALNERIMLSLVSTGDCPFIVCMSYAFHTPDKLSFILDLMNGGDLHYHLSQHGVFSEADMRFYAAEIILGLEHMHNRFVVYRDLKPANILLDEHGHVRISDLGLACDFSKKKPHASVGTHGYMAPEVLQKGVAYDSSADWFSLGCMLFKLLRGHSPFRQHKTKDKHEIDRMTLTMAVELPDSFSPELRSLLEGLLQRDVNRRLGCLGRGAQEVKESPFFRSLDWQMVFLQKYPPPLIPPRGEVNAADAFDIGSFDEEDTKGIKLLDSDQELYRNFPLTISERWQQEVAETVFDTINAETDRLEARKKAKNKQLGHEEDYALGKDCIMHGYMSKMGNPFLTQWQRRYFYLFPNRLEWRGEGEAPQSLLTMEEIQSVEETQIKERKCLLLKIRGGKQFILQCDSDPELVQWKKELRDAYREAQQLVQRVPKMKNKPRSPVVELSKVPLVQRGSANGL
Sequence of ATP-binding cassette sub-family B member 6 (Homo sapiens) (Q9NP58 whole entry, looked up): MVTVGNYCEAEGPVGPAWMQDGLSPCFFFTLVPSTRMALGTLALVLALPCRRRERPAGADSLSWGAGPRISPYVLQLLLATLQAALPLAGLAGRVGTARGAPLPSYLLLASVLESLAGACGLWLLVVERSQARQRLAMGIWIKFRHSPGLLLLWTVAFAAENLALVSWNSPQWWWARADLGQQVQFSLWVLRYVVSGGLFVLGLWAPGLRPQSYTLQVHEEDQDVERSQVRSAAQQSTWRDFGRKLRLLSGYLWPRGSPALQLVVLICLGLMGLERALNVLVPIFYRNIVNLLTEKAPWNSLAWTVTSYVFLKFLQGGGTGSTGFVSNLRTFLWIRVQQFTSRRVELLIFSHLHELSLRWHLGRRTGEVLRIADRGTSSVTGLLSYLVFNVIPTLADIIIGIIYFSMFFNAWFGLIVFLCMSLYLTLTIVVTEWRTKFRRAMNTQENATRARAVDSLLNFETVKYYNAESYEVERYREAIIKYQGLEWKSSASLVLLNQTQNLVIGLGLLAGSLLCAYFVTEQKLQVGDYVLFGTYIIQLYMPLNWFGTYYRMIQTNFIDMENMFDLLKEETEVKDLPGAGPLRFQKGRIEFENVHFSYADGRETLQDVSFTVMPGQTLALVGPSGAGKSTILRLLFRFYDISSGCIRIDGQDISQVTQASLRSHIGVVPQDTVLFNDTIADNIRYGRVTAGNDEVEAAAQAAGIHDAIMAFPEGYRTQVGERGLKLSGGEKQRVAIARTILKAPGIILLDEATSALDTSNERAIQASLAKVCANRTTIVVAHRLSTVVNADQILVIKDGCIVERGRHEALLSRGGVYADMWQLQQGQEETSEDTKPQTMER

As a reminder, the inhibition is the relative decrease from the control value, in per cent. As to `CCc1nc2ccccc2n1Cc1ccc(OC)c(OC)c1`, the percent of DMSO control GFP in [1] was 98.1% (inactive). The values for the GFP response vs DMSO in assay [2] and in [4] were 99.6% (inactive) and 107% (inactive), respectively. Besides, the percent response of DMSO control in assay [3] was 95.7% (inactive). Also, in assay [5], the GFP response, % of DMSO is 109% (inactive). Besides, in assay [6], the double positive events worked out at 60.7%. Besides, in assay [6], the vesicle binding response is 132% (inactive). The results for the inhibition in [7], in assay [11] and in assay [15] were 3.14% (inactive), 7.51% (inactive) and 2% (inactive), respectively. The superoxide response (% of plate) in assay [8] was 105% (inactive). Further, in [9], the aptamer binding inhibition is 3% (inactive). Further, the results for the response in assay [10] and in [12] were -19% (inactive) and 2.99% (inactive), respectively. Besides, in assay [13], the binding (% of control) is 89.6% (inactive). The efflux inhibition (fraction of control) in assay [14] is 0 (inactive). Besides, the differentiation response in assay [16] is 18.7% (inactive).
Regarding `O=C(O)CP(=O)(O)O`, the percent of DMSO control GFP in assay [1] was 97.2% (inactive). Further, the GFP response vs DMSO in assay [2] and in assay [4] was 105% (inactive) throughout. Also, the percent response of DMSO control in assay [3] was 93.4% (inactive). Also, the GFP response, % of DMSO in [5] was 96.8% (inactive). Besides, the double positive events in assay [6] was 66.7%. In [6], the vesicle binding response is 206% (inactive). In addition, the inhibition in [7] is 11% (inactive); in assay [11], 3.17% (inactive); in assay [15] it was 16% (inactive). Moreover, the superoxide response (% of plate) in assay [8] was 99% (inactive). Moreover, the aptamer binding inhibition in assay [9] is 6% (inactive). In addition, the figures for the response in assay [10] and in assay [12] were 6.2% (inactive) and -1.85% (inactive), respectively. In addition, in [13], the binding (% of control) is 105% (inactive). Moreover, in assay [14], the efflux inhibition (fraction of control) was 0.03 (inactive). In addition, the differentiation response in [16] is -4.57% (inactive).
Take `CC(C)OC(=O)CC12CN3CN(C1)CC(CC(=O)OC(C)C)(C3)C2=O`: in [1], the percent of DMSO control GFP was 99.5% (inactive). Besides, the results for the GFP response vs DMSO in assay [2] and in assay [4] were 115% (inactive) and 119% (inactive), respectively. Further, in assay [3], the percent response of DMSO control is 90.1% (inactive). Also, the GFP response, % of DMSO in [5] was 105% (inactive). Further, in assay [6], the double positive events stood at 60.5%. The vesicle binding response in [6] is 179% (inactive). For the same molecule, the inhibition was -0.43% (inactive) in [7], 11.2% (inactive) in assay [11] and 11% (inactive) in [15]. Besides, in assay [8], the superoxide response (% of plate) is 92.3% (inactive). Besides, in assay [9], the aptamer binding inhibition was 1% (inactive). The response in assay [10] was -2.44% (inactive); in assay [12], -2% (inactive). In assay [13], the binding (% of control) is 103% (inactive). Moreover, the efflux inhibition (fraction of control) in [14] was 0.12 (inactive). In assay [16], the differentiation response was 39.2% (inactive).
Turning to `Cc1ccc2c(c1)C1(C(=O)N2)N2CCCC2C(C(=O)c2ccc3ccccc3c2)C12C(=O)Nc1ccccc12` (stereo not given), the percent of DMSO control GFP in [1] is 107% (inactive). Also, the GFP response vs DMSO in [2] is 93% (inactive); in assay [4], 89.4% (inactive). Besides, in [3], the percent response of DMSO control was 115% (inactive). The GFP response, % of DMSO in [5] is 101% (inactive). The same molecule had a double positive events in assay [6] of 60.9%. Besides, the vesicle binding response in assay [6] is 224% (inactive). Besides, the inhibition in assay [7] is -8.75% (inactive); in assay [11], -0.28% (inactive); in assay [15] it was -11% (inactive). In addition, in assay [8], the superoxide response (% of plate) is 94.8% (inactive). Besides, the aptamer binding inhibition in assay [9] is 1% (inactive). Further, the response is 3.54% (inactive) in assay [10] and 2.26% (inactive) in [12]. In addition, the binding (% of control) in assay [13] was 97.2% (inactive). For the same molecule, in assay [14], the efflux inhibition (fraction of control) is 0.24 (inactive). For the same molecule, the differentiation response in [16] is -0.73% (inactive).
Turning to `COc1ccc(NS(=O)(=O)c2ccc(N)cc2)nn1`, the percent of DMSO control GFP in assay [1] is 97.3% (inactive). Besides, the figures for the GFP response vs DMSO in assay [2] and in assay [4] were 104% (inactive) and 120% (inactive), respectively. In addition, the percent response of DMSO control in assay [3] was 92.9% (inactive). The GFP response, % of DMSO in [5] was 102% (inactive). The double positive events in [6] came out at 56.9%. The vesicle binding response in assay [6] is 162% (inactive). The figures for the inhibition in assay [7], in assay [11] and in assay [15] were 5.03% (inactive), 4.72% (inactive) and 2% (inactive), respectively. The superoxide response (% of plate) in assay [8] is 91.9% (inactive). The aptamer binding inhibition in [9] was 6% (inactive). The response in [10] was -5.23% (inactive); in assay [12], 3.89% (inactive). Moreover, the binding (% of control) in assay [13] was 102% (inactive). In addition, the efflux inhibition (fraction of control) in assay [14] is -0.17 (inactive). The differentiation response in [16] was -12% (inactive).

For the origin of these results see PubChem BioAssay.
